The record followed here is PubChem BioAssay (Tox21).

Where “and” joins values, the source holds several entries; their conditions need not be identical. Identical values can stand only once. Results filed as inconclusive are left out. The source holds several records for some structures; these can differ, active in one and inactive in another. Calls of active or inactive are those of the source. Unless noted, calls follow the shape of the dose curve; as a rule, active = well fitted curve in the direction sought with a large enough effect in the repeat runs; inconclusive = weak or mixed curves; inactive = no such curve, though single readings can be large; an effect the other way counts as inactive or inconclusive.

The nature of assay [1]: qHTS assay to identify small molecule antagonists of the thyroid receptor (TR) signaling pathway (AID 743065). Also: nearly all actives have a fitted effect of over 55% in size. Also: potency is read from the fitted curve at half-maximal effect. The method in brief: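 GH3.TRE-Luc rat pituitary cells carrying two TR response elements driving luciferase were plated for 4 h, given compound plus 1 nM T3 (final), and incubated 23.5 h at 37 C. ONE-Glo luminescence measured reporter inhibition; CellTiter-Fluor fluorescence tracked cytotoxicity.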

For assay [2], the system named is thyroid hormone receptor (rat, GH3 cells). As to the kind of experiment: qHTS assay to identify small molecule agonists of the thyroid receptor (TR) signaling pathway (AID 743066; calls by dose curve).
The nature of assay [3]: qHTS assay to identify small molecule antagonists of the estrogen receptor alpha (ER-alpha) signaling pathway - cell viability counter screen (AID 743074; calls by dose curve;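 also: HEK293 cells carrying ER-alpha-UAS-bla reporter stimulated with 17beta-estradiol; nearly all actives have a fitted effect of over 45% in size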; also: potency is read from the fitted curve at half-maximal effect). (qHTS replaces the single test concentration by a dilution series.)
In assay [4] the target is Estrogen receptor (Homo sapiens) (UniProt P03372). As to the kind of experiment: qHTS assay to identify small molecule agonists of the estrogen receptor alpha (ER-alpha) signaling pathway (AID 743075; calls by dose curve;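 also: HEK293 GripTite cells with ER-alpha and UAS-driven beta-lactamase reporter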).
Assay [5] has the same target. As to the kind of experiment: qHTS assay to identify small molecule agonists of the estrogen receptor alpha (ER-alpha) signaling pathway using the BG1 cell line (AID 743079). Also: nearly all actives have a fitted effect of over 20% in size. Also: potency is read from the fitted curve at half-maximal effect.
Assay [6] is described as follows: qHTS assay to identify small molecule antagonists of the estrogen receptor alpha (ER-alpha) signaling pathway using the BG1 cell line (AID 743080; calls by dose curve; also: series mostly up to about 70 µM; nearly all actives have a fitted effect of over 25% in size). An outline of the steps:
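Antagonist mode: compounds in DMSO were pinned onto BG1-Luc-4E2 cells alongside 17beta-estradiol agonist, incubated 21.5 h, and ERE-driven luciferase measured with ONE-Glo. Cytotoxicity was multiplexed using CellTiter-Fluor fluorescence.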

Assay [7] in a line: qHTS assay to identify small molecule antagonists of the estrogen receptor alpha (ER-alpha) signaling pathway using the BG1 cell line - cell viability counter screen (AID 743081).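 Also: compound given together with 17beta-estradiol as the ER stimulus; nearly all actives have a fitted effect of over 45% in size.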 Also: potency is read from the fitted curve at half-maximal effect.
Another assay deals with Aromatase (Homo sapiens) (UniProt P11511). As to the kind of experiment: qHTS assay to identify aromatase inhibitors (AID 743083). Also: nearly all actives have a fitted effect of over 55% in size. Also: potency is read from the fitted curve at half-maximal effect.
Assay [8] is described as follows: qHTS assay to identify aromatase inhibitors - cell viability counter screen (AID 743084).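 Also: cells stimulated with testosterone during compound exposure; nearly all actives have a fitted effect of over 55% in size.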 Also: potency is read from the fitted curve at half-maximal effect.
The nature of assay [9]: qHTS assay to identify small molecule that activate the aryl hydrocarbon receptor (AhR) signaling pathway - cell viability counter screen (AID 743086). Also: nearly all actives have a fitted effect of over 45% in size. Also: potency is read from the fitted curve at half-maximal effect. The method in brief:
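HepG2-AhR-luc (HG2L7.5c1) cells, 4000/well, were preincubated 5 h at 37C, exposed to compound in qHTS format for 24 hr at 37C, then given CellTiter-Fluor for 30 min; viability was read as fluorescence in the reporter wells.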

Assay [10] can be described thus: qHTS assay to identify small molecule antagonists of the peroxisome proliferator-activated receptor gamma (PPARg) signaling pathway - cell viability counter screen (AID 743194). Also: nearly all actives have a fitted effect of over 55% in size. Also: potency is read from the fitted curve at half-maximal effect. The method in brief: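 PPARg-UAS-bla HEK293H cells were plated, rested 5 h at 37 C, then treated with compounds plus rosiglitazone (50 nM final) for 17 h at 37 C; viability was then read by CellTiter-Glo luminescence after 30 min at room temperature.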

Assay [11] can be described thus: qHTS assay for small molecule agonists of the antioxidant response element (ARE) signaling pathway - cell viability counter screen (AID 743203; calls by dose curve; also: nearly all actives have a fitted effect of over 55% in size; also: potency is read from the fitted curve at half-maximal effect). The method in brief:
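Cytotoxicity was tested in parallel with the ARE reporter screen. ARE-bla HepG2 cells were exposed to compounds for 16 hrs, and viability was taken from CellTiter-Glo luminescence.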

Assay [12] addresses Aryl hydrocarbon receptor (Homo sapiens) (UniProt P35869). As to the kind of experiment: qHTS assay to identify small molecule that activate the aryl hydrocarbon receptor (AhR) signaling pathway (AID 743085). Also: nearly all actives have a fitted effect of over 15% in size. Also: potency is read from the fitted curve at half-maximal effect.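 As to activation: HG2L7.5c1 human HepG2 liver cells with stably integrated DRE-driven firefly reporter; series mostly up to about 70 µM.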 An outline of the steps:
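Steps: seed HepG2-AhR-luc cells; allow 5 h at 37C; pin-transfer test compound or vehicle; incubate 24 h at 37C; add viability dye (30 min, 37C) and read fluorescence; add luciferase substrate (30 min, RT) and read luminescence.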

The target in assay [13] is Peroxisome proliferator-activated receptor gamma (Homo sapiens) (UniProt P37231). As to the kind of experiment: qHTS assay to identify small molecule agonists of the peroxisome proliferator-activated receptor gamma (PPARg) signaling pathway (AID 743094; active = well fitted activation curve with a large enough effect in the signal ratio in the repeat runs, not every such curve was filed as active; the % refers to the signal ratio). The method in brief:
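Cells from the PPARg UAS-bla HEK293H line are plated and incubated 5 h at 37C. Compounds in DMSO are pinned in and left 17 h at 37C. LiveBLAzer B/G substrate is then added for 1 h at room temperature before fluorescence is measured.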

Assay [14] concerns the target Estrogen receptor (Homo sapiens) (UniProt P03372). As to the kind of experiment: qHTS assay to identify small molecule antagonists of the estrogen receptor alpha (ER-alpha) signaling pathway (AID 743069; active = well fitted curve in the direction sought with a large enough effect in the signal ratio in the repeat runs, not every such curve was filed as active; the % refers to the signal ratio). An outline of the steps: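 A 17beta-estradiol challenge was applied right after compound transfer to ER-alpha-UAS-bla HEK293 cells previously kept in charcoal-stripped serum. Plates stood 18 hr at 37C and 5% CO2; fluorescence was read following 2 hr FRET substrate loading at room temperature.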

Assay [15] in a line: qHTS assay for small molecule activators of the heat shock response signaling pathway - cell viability counter screen (AID 743209). Also: nearly all actives have a fitted effect of over 50% in size. The method in brief: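 Cytotoxicity counter screen run in parallel with the HSE beta-lactamase reporter, using the same wells. HeLa HSE-bla cells received compound for 5 h at 37 C; ATP-based CellTiter-Glo luminescence was measured after 30 min at room temperature.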

Assay [16] can be described thus: qHTS assay for small molecule activators of the heat shock response signaling pathway (AID 743210; active = well fitted activation curve with a large enough effect in the signal ratio in the repeat runs, with a control signal flat, not every such curve was filed as active; the % refers to the signal ratio; also: series mostly up to about 63 µM). The method in brief:
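Heat shock element–beta-lactamase HeLa reporter cells; qHTS with compounds for 5 h at 37 C; detection by FRET substrate fluorescence after 2.5 h at RT.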

Sequence of Peroxisome proliferator-activated receptor gamma (Homo sapiens) (P37231 whole entry, looked up): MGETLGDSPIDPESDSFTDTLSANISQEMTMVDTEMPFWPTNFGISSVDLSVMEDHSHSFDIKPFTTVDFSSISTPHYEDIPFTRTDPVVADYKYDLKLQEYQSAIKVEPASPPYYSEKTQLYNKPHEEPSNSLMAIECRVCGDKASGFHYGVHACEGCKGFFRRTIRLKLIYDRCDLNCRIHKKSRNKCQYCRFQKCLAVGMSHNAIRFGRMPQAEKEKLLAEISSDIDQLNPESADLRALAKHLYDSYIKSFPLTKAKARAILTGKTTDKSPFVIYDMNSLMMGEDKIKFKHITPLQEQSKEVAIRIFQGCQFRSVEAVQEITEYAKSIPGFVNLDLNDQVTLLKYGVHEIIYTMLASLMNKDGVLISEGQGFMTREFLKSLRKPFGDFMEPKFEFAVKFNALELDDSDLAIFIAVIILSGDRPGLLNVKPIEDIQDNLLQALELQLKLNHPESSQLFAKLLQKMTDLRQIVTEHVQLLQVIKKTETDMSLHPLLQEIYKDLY
Sequence of Aryl hydrocarbon receptor (Homo sapiens) (P35869 whole entry, looked up): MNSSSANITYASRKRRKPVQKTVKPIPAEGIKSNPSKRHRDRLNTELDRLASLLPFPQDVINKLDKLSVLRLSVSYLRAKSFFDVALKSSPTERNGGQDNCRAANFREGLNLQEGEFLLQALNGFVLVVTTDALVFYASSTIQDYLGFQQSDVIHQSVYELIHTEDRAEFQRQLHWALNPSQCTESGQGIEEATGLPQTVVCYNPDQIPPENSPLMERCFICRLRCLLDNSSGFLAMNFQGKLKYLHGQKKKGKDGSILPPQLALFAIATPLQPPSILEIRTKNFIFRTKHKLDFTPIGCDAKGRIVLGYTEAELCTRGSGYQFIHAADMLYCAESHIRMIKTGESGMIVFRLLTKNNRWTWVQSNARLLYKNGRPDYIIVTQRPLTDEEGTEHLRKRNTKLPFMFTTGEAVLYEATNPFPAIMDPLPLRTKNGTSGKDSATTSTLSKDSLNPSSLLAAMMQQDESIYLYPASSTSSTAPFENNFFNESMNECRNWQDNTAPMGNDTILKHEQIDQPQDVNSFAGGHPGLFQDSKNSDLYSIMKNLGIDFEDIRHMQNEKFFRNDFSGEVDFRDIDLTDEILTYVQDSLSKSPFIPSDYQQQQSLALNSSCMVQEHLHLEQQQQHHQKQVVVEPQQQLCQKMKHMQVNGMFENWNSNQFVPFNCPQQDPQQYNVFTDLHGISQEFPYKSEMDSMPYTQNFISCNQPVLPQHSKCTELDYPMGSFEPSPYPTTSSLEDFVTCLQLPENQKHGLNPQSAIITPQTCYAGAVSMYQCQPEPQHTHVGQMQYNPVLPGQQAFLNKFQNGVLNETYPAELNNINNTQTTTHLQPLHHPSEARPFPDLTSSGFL
Sequence of Aromatase (Homo sapiens) (P11511 whole entry, looked up): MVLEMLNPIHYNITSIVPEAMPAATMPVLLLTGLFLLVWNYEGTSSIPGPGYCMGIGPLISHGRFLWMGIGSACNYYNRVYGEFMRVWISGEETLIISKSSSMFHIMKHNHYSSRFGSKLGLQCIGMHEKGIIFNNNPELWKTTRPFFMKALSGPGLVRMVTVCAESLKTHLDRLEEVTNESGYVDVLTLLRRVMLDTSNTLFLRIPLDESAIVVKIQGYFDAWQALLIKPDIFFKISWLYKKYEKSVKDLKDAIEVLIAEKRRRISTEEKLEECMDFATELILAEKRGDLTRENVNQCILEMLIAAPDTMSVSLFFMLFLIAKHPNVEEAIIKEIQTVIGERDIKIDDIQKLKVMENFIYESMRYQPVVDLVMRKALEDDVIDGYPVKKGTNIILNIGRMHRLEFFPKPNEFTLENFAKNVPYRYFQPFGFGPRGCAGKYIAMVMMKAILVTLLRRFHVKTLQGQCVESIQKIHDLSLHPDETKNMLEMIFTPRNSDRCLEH
Sequence of Estrogen receptor (Homo sapiens) (P03372 whole entry, looked up): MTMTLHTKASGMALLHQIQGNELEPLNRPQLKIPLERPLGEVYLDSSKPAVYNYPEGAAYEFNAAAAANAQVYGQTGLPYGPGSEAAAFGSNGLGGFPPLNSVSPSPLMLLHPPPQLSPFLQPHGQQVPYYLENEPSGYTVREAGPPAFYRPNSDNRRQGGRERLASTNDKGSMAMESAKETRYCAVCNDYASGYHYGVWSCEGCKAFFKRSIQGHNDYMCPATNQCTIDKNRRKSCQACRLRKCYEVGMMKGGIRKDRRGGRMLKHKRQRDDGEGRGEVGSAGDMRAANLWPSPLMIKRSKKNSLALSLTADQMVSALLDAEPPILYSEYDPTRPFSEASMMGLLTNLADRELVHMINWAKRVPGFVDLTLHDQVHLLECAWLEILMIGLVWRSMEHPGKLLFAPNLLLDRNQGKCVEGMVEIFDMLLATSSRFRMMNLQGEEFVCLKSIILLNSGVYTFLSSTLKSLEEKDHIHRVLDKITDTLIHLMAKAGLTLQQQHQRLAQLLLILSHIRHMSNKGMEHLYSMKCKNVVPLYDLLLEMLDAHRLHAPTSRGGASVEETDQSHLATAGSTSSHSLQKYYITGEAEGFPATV

For the compound `COc1cc(/C=C/C(=O)CC(=O)/C=C/c2ccc(O)c(OC)c2)ccc1O`, the Potency in assay [1] is 23.7 µM (active) and 17.3 µM (active); in assay [3], “inactive and 49.3 µM (active)”; in assay [5], 23.7 µM (active) and inactive; in assay [7], “inactive and 54.8 µM (active)”; in the assay with Aromatase (Homo sapiens) it was “inactive and 48.9 µM (active)”; in assay [9], “inactive and 27.5 µM (active)”. Further, the Potency in assay [10] is 43.9 µM (active); in assay [11], 54.8 µM (active). The Potency result in assay [2], in assay [4], in [6] and in assay [8] was “inactive” throughout.

Regarding `CC(C)C[C@H](NC(=O)[C@@H](COC(C)(C)C)NC(=O)[C@H](Cc1ccc(O)cc1)NC(=O)[C@H](CO)NC(=O)[C@H](Cc1c[nH]c2ccccc12)NC(=O)[C@H](Cc1cnc[nH]1)NC(=O)[C@@H]1CCC(=O)N1)C(=O)N[C@@H](CCCN=C(N)N)C(=O)N1CCC[C@H]1C(=O)NNC(N)=O`, the Potency result (in assay [1]; in assay [2]; in assay [3]; in assay [6]; in assay [7]; in the assay with Aromatase (Homo sapiens)) was “inactive” each time. For the same compound, the Potency entry in [8], in assay [12] and in assay [13] was “inactive” in each case.

As for `C[C@H](Cc1ccc(O)c(O)c1)[C@@H](C)Cc1ccc(O)c(O)c1`, the Potency in assay [1] was 8.41 µM (active). In addition, the Potency entry in assay [2], in assay [14], in [3], in assay [4], in [5] and in assay [6] was “inactive” throughout. The Potency result (in assay [7]; in the assay with Aromatase (Homo sapiens); in assay [8]; in assay [9]; in [13]) was “inactive” in each case.

For the compound `c1ccc2occc2c1`, the Potency result in assay [1], in assay [2], in [14], in assay [4], in [5] and in assay [6] was “inactive” throughout. Also, the Potency result in [7], in [13] and in [15] was “inactive” throughout. Also, the Potency (with Aromatase (Homo sapiens); in assay [8]) was 68.6 µM (active) in each case.

`Cc1cc(N)c2ccccc2[n+]1CCCCCCCCCC[n+]1c(C)cc(N)c2ccccc21`: the Potency in [1] is 11.4 µM (active); in [3] it was 8.11 µM (active). Further, the Potency result in assay [2], in [4], in assay [12], in [9] and in assay [13] was “inactive” in each case.

In the case of `Nc1ccc(N)c([N+](=O)[O-])c1`, the Potency result (in assay [1]; in [2]; with Aromatase (Homo sapiens)) was “inactive” throughout. Also, the Potency in assay [8] is 61.1 µM (active); in [12], 24.3 µM (active).

Take `FC(F)(F)C(F)(F)C(F)(F)C(F)(F)C(F)(F)F`: the Potency result in assay [1], in [2], in [14], in [3], in [4] and in [5] was “inactive” throughout. Further, the Potency result (in [6]; with Aromatase (Homo sapiens); in assay [8]; in assay [9]; in assay [13]) was “inactive” each time.

For the compound `SC1CCCCC1`, the Potency result (in assay [1]; in assay [2]; in [3]; in assay [7]; in the assay with Aromatase (Homo sapiens); in [8]) was “inactive” throughout. Moreover, the Potency result in assay [12], in assay [9], in [13], in assay [10], in assay [11] and in assay [15] was “inactive” in each case. Besides, the compound was called inactive in assay [16].

Take `O=C(O)c1cc(O)c2c(c1)[C@H]([C@H]1c3cc(C(=O)O)cc(O)c3C(=O)c3c(O[C@@H]4O[C@H](CO)[C@@H](O)[C@H](O)[C@H]4O)cccc31)c1cccc(O[C@@H]3O[C@H](CO)[C@@H](O)[C@H](O)[C@H]3O)c1C2=O`: the Potency result (in assay [1]; in assay [2]; in assay [3]; in [7]; in the assay with Aromatase (Homo sapiens); in [8]) was “inactive” each time. The Potency entry in assay [12] and in [13] was “inactive” each time.

For the compound `CN(C)CCc1c[nH]c2ccc(Cn3cncn3)cc12`, the Potency entry (in [1]; in assay [2]; in [3]; in [7]; in the assay with Aromatase (Homo sapiens); in [8]) was “inactive” throughout. Also, the Potency result in assay [12], in assay [9] and in [13] was “inactive” throughout.

For `CC(C)CCC[C@@H](C)[C@H]1CC[C@H]2[C@@H]3CC[C@@H]4C[C@H](O)CC[C@]4(C)[C@H]3CC[C@]12C`, the Potency result in assay [1], in [2], in assay [14], in assay [3], in assay [4] and in assay [5] was “inactive” in each case. Moreover, the Potency entry (in [6]; in assay [7]; in the assay with Aromatase (Homo sapiens); in assay [8]; in assay [9]; in [13]) was “inactive” throughout.

`CCc1cn([C@H]2C[C@H](O)[C@@H](CO)O2)c(=O)[nH]c1=O`: the Potency result (in assay [1]; in assay [2]; in assay [3]; in [7]; with Aromatase (Homo sapiens); in assay [8]) was “inactive” each time. Moreover, the Potency entry in [9] and in assay [13] was “inactive” each time.

Turning to `COC1[C@@H](O[C@@H]2O[C@H](C)[C@@H](O[C@H]3C[C@@](C)(O)[C@H](OC(=O)CC(C)C)[C@H](C)O3)[C@H](N(C)C)[C@H]2O)[C@@H](CC=O)C[C@@H](C)[C@@H](O)/C=C/C=C/C[C@@H](C)OC(=O)C[C@H]1OC(C)=O` (stereo not given in full), the Potency result in assay [1], in assay [2], in [14], in assay [3], in assay [4] and in assay [5] was “inactive” each time. Besides, the Potency result (in assay [6]; with Aromatase (Homo sapiens); in [8]; in [12]) was “inactive” throughout.

As to `CCOc1cc(CC(=O)N[C@@H](CC(C)C)c2ccccc2N2CCCCC2)ccc1C(=O)O`, the Potency entry (in assay [1]; in assay [2]; in [3]; in the assay with Aromatase (Homo sapiens); in assay [8]; in assay [12]) was “inactive” in each case. The Potency result in assay [9] is “inactive”.

As to `O=C(O)c1cc2cc(Cc3cccnc3)ccc2o1`, the Potency entry in [1], in assay [2], in assay [14], in assay [3], in [6] and in [7] was “inactive” throughout. Further, the Potency entry (with Aromatase (Homo sapiens); in [8]; in [9]; in assay [13]) was “inactive” in each case. The Potency in assay [5] was 18.8 µM (active).
